NS1 inh: influenza NS1 inhibition; Potency, µM (top dose mostly 46.1 µM); actives 0.4% (n = 270,000); AID 2326; calls by dose curve; also: actives are rising curves; nearly all actives have a fitted effect of over 50% in size
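In this qHTS, NS1 from influenza A is expressed in budding yeast, where it slows growth. Cells are switched from glucose to 2% galactose medium (pH 6.0, -URA), treated with compound, and growth recovery is read at OD600.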
SARS PLP yeast: SARS-CoV PLP inhibition in yeast | S. cerevisiae expressing SARS-CoV PLpro, growth rescue | Potency, µM (highest dose often 32.9 µM), usual class: activators | AID 485353 | actives 0.19% (n = 330,000); calls by dose curve; also: nearly all actives have a fitted effect of over 55% in size
AMA1 RON2 block: inhibitors of Plasmodium falciparum AMA1-RON2 interaction. AlphaScreen AMA1-biotinylated RON2 peptide binding. Potency, µM (top dose mostly 58.2 µM), hits mostly inhibitors. actives 0.2% (n = 360,000); also: nearly all actives have a fitted effect of over 45% in size
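AMA1 (3D7) with his tag at 25 nM final met compounds first, then biotinylated RON2 peptide at 25 nM; detection used donor plus acceptor beads, 10 µg/mL apiece, read by AlphaScreen after 30 min at room temperature.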
Pf growth 96h: P. falciparum growth inhibition at 96 hour, primary screen for plastid delayed-death inhibitors; P. falciparum luciferase reporter growth, 96 h; Potency, µM (series often up to 28.7 µM), hits mostly inhibitors; actives 6.9% (n = 320,000); AID 504834
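Infected RBCs, 2% Hct / 0.05% parasitemia final; luciferase-reporter P. falciparum; cpd 96 h, 37 C, 5% CO2; luciferase detection reagent; luminescence.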
Pf growth 48h: P. falciparum growth inhibition at 48 hours (one generation). Potency, µM (top dose mostly 28.7 µM), actives largely listed as inhibitors. AID 504832. actives 5.9% (n = 310,000). P. falciparum luciferase growth in erythrocytes, 48 h
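Luminescence readout; reporter = integrated firefly luciferase in P. falciparum. RBC culture at 2% hematocrit, 0.1% parasitemia final, 37 C/5% CO2; decreased signal taken as growth inhibition.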
HCV inhibitor: blocks hepatitis C virus; AID 651820; actives 3.4% (n = 340,000); Potency, µM (titrated, usually from 41.8 µM), hits mostly inhibitors; Huh7.5.1 HCVcc-Cre infection, luciferase reporter, 44 h
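Luciferase read-out (15 sec integration) after a 15 min room-temperature substrate step quantifies HCVcc-Cre infection. Cells, 1,000 per well, had compound added 4 h post-plating, then virus at ~0.5 moi, and were cultured 44 h.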
Large screens that a line does not name were inactive. Hits are enriched below; roughly 12% of the tested compounds scored in any of these assays. Unless noted, calls follow the shape of the dose curve; as a rule, active = well fitted curve in the direction sought with a large enough effect; inconclusive = small, poorly fitted or top-dose-only effect, or another doubt; inactive = no such curve, though single readings can be large; an effect the other way counts as inactive or inconclusive.

Cc1cc(C(=O)N/N=C/c2c(C)[nH]c3ccccc23)n[nH]1	none
CCOC(=O)N1CCN(c2nc3ccc(C)cc3n3cnnc23)CC1	Pf growth 96h inconclusive
Cc1ccc(NC(=O)CSc2ccc(Br)cc2)cc1S(=O)(=O)N1CCOCC1	Pf growth 48h inconclusive, HCV inhibitor 31.6µM (no result: NS1 inh, SARS PLP yeast)
Cc1cc(NC(=O)CCN2CCN(CCO)CC2)ccc1Br	Pf growth 48h inconclusive
CC1Cc2ccccc2N1C(=O)CSc1nnc2c(n1)[nH]c1ccc(F)cc12 (configuration not stated)	Pf growth 48h 1.47µM
CN(C(=O)CN1C(=O)NC(c2ccccc2)(c2ccccc2)C1=O)C1CCS(=O)(=O)C1 (configuration not stated)	none (no result: NS1 inh)
COc1ccc(C2=NN(C(=O)CSc3nc4ccccc4s3)C(c3ccc(F)cc3)C2)cc1 (configuration not stated)	Pf growth 96h inconclusive, Pf growth 48h inconclusive, HCV inhibitor inconclusive
CN(C)N=Nc1ccc(-c2cn(Cc3ccccc3)cn2)cc1	Pf growth 96h 4.65µM, Pf growth 48h inconclusive
O=C(c1ccco1)N1CCN(S(=O)(=O)c2c(Cl)cccc2Cl)CC1	none
CCCOc1ccc(NC(=O)CC2Nc3ccccc3NC2=O)cc1 (configuration not stated)	Pf growth 96h inconclusive
CC1(CCc2ccccc2)NC(=O)N(CC(=O)Nc2ccc3c(c2)OCCO3)C1=O (configuration not stated)	none (no result: NS1 inh)
O=[N+]([O-])c1ccc(Cl)c(S(=O)(=O)Nc2cccc(-c3ccc(N4CCCC4)nn3)c2)c1	HCV inhibitor inconclusive (no result: NS1 inh)
O=C(N/N=C/c1c(-c2ccccc2)[nH]c2ccccc12)c1cccnc1	Pf growth 96h inconclusive, Pf growth 48h inconclusive, HCV inhibitor 10µM
CCOC(=O)C1CCN(C(=O)CN(c2ccc(OC)cc2)S(=O)(=O)c2c(C)noc2C)CC1	none (no result: Pf growth 48h)
Cc1ccc(S(=O)(=O)N2CCC(=O)N([C@H](COCc3cccc(Cl)c3)C(C)C)CC2)cc1	none (no result: NS1 inh, SARS PLP yeast, Pf growth 96h, Pf growth 48h, HCV inhibitor)
COc1cccc(CN2CC(C(=O)N3CCCO3)CCC2=O)c1 (configuration not stated)	none
Cc1ccc(C(=O)NC(=S)Nc2cccc3c(C)cc(C)nc23)cc1	Pf growth 96h 12µM, Pf growth 48h inconclusive
CCOC(=O)Nc1ccc2c(c1)N(C(=O)CN)c1ccccc1CC2	NS1 inh inconclusive, Pf growth 96h inconclusive, Pf growth 48h 12µM, HCV inhibitor inconclusive
CCOc1ccc(S(=O)(=O)NC2CCCCC2C)cc1 (configuration not stated)	none (no result: NS1 inh, SARS PLP yeast, Pf growth 96h, Pf growth 48h)
CN(C)c1ccc(N/C=C/C(=O)C(C)(C)C)cc1	Pf growth 48h 2.33µM, HCV inhibitor inconclusive (no result: Pf growth 96h)
O=C(COC(=O)c1cccs1)NC1CCCC1	Pf growth 96h inconclusive
O=C(NNc1ccccc1)/C(=C\c1cccnc1)NC(=O)c1ccccc1	none
COc1cc(/C=C/C(=O)OCC(=O)Nc2c(C)n(C)n(-c3ccccc3)c2=O)cc(OC)c1OC	Pf growth 96h 10µM, Pf growth 48h inconclusive (no result: NS1 inh)
CNS(=O)(=O)c1cccc(C(=O)OCC(=O)c2cc(C)n(-c3ccc4c(c3)OCO4)c2C)c1	NS1 inh inconclusive, Pf growth 96h 5.2µM (no result: Pf growth 48h)
CC(C)(C)c1cc(C2=CSC3=NCCN23)cc(C(C)(C)C)c1O	Pf growth 96h 4.7µM, Pf growth 48h inconclusive, HCV inhibitor 5.6µM
CCCN(CCC)CCCNC(=O)c1cn(CC)c2ccc(S(=O)(=O)N(C)C3CCCCC3)cc2c1=O	Pf growth 96h 10µM, Pf growth 48h 9.3µM, HCV inhibitor inconclusive
O=C(COc1ccc2ccc(=O)oc2c1)Nc1cccc(S(=O)(=O)N2CCCCC2)c1	Pf growth 96h 4.7µM, Pf growth 48h 12µM, HCV inhibitor inconclusive (no result: NS1 inh)
COc1ccc(-n2c(=O)c(CCC(=O)N(C)Cc3cccs3)nc3ccccc32)cc1	Pf growth 96h inconclusive, Pf growth 48h 13µM, HCV inhibitor inconclusive (no result: NS1 inh)
COc1ccccc1NS(=O)(=O)c1cc(NC(=O)Nc2cccc(C)c2)ccc1N1CCCCC1	NS1 inh inconclusive, Pf growth 96h 3.7µM, Pf growth 48h 3.7µM, HCV inhibitor inconclusive
O=C(Nc1ccc(Cl)c(Cl)c1)Nc1nnc(CSc2ccccc2)s1	Pf growth 48h 4.65µM, HCV inhibitor inconclusive
Cc1ccccc1C(=O)NCC(=O)OC(C)C(=O)NCc1ccco1 (configuration not stated)	none (no result: NS1 inh)
COc1ccc(OC)c(Nc2ncnc3ccccc23)c1	HCV inhibitor inconclusive
CCCCc1nnc(SCC(=O)Nc2nccs2)n1C	Pf growth 96h 10µM
Cn1nc(C(C)(C)C)c(NC(=O)c2cccs2)c1C(C)(C)C	none
CCNCC(=O)N1c2ccccc2CCc2ccc(NC(=O)OCC)cc21	Pf growth 48h 10µM
CCCCOc1ccc(C(=O)NNC(=O)c2cnccn2)cc1OC	HCV inhibitor 12.6µM (no result: NS1 inh, Pf growth 96h, Pf growth 48h)
Nc1nc2c(Cl)ccc(Cl)c2s1	Pf growth 96h 8.3µM, Pf growth 48h inconclusive (no result: NS1 inh)
Cc1ccc(C(=O)c2oc3ccccc3c2NC(=O)c2cc(-c3ccccc3O)n[nH]2)cc1	Pf growth 96h 0.586µM, Pf growth 48h 1.47µM
COc1ccccc1NS(=O)(=O)c1cccc(C(=O)N/N=C(\C)c2cccnc2)c1	Pf growth 96h inconclusive, Pf growth 48h inconclusive (no result: NS1 inh)
COc1ccc(Nc2nc(N3CCN(S(=O)(=O)N(C)C)CC3)nc3ccccc23)cc1	Pf growth 96h 8.3µM, Pf growth 48h 10µM, HCV inhibitor 11µM
CN(c1ccccc1)S(=O)(=O)c1ccc(NC(=O)c2ccco2)cc1	none (no result: NS1 inh)
O=C(COc1ccc(Cl)cc1Br)Nc1cccc(S(=O)(=O)N2CCCC2)c1	Pf growth 48h inconclusive, HCV inhibitor inconclusive (no result: NS1 inh)
C=CCN(C(=O)CCC(=O)Nc1cc(C)on1)C(C(=O)NC1CCCC1)c1ccc(OC)cc1OC (configuration not stated)	Pf growth 96h inconclusive, Pf growth 48h inconclusive
Cc1ccc(-c2cc(C(=O)NCCCn3ccnc3)c3cc(Br)ccc3n2)o1	Pf growth 96h inconclusive, Pf growth 48h 9.3µM
COc1cc(C2Nc3c(F)cccc3C3C=CCC32)cc(Br)c1OC (configuration not stated)	Pf growth 48h 9.28µM
C#CCOCCOCCOCCNc1nc(N2CCN(C(=O)[C@H]([C@@H](C)CC)n3cc([C@@H](N)CC(C)C)nn3)CC2)nc(N2CCN(C(=O)[C@H]([C@@H](C)CC)n3cc([C@@H](N)CC(C)C)nn3)CC2)n1	Pf growth 96h 1.85µM, Pf growth 48h 1.65µM
